Among the data in PubChem BioAssay (NCI) are growth values, retold here.

About 83,000 compounds went through this panel and 20% of them were active in at least one assay; those are over-represented in the sample as a whole.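 Cell lines were cultured in 96-well plates, exposed to a single compound concentration, and assessed for percent growth 48 hours later.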 The source made the active and inactive calls. Rule for the calls: active = growth percent below 10; inactive = the rest.

The test system of the assay is HL-60(TB) leukemia. The experiment in a line: NCI-60 one-dose screen, 48 h (100 = growth as untreated, 0 = no growth, -100 = all killed). The following applies: 10 µM unless noted.
Regarding `O=C(N/N=C/c1occc1Br)c1[nH]c2ccc(Br)cc2c1-c1ccccc1`, the growth was -34.2% (active).

With `Cc1noc2c(Cc3ccccc3)nn(CC(=O)N/N=C/c3ccc(Br)cc3)c(=O)c12`, the growth was 100% (inactive).

As to `FC(F)(F)c1cc2c(Cl)ncnc2n1CCC1CCOCC1`, the growth is -59.6% (active).

As to `COC(=O)/C=C/c1cccc2c1C(=O)NC(C)(c1cc3ccccc3oc1=O)N2` (stereo unspecified), the growth is 40% (inactive).

On to `COc1cccc(/C=C/c2nc3ccccc3c(=O)n2CC(=O)Nc2ccccc2)c1`, for which the growth was 97.7% (inactive).

With `C#CCOc1cc(N(CC)CC)ccc1C(C(=O)NC(C)(C)C)N(C(=O)C1CCc2cc(F)ccc2O1)c1ccc(Br)cc1` (stereo unspecified), the growth was 44.7% (inactive).
